Assay outcomes deposited in PubChem by National Center for Advancing Translational Sciences (NCATS).
The list is not random: actives were taken first. Their share in the collection is about 21%.
DT40 TDP1 CPT = DT40-hTDP1 cell growth loss with CPT; chicken DT40 Tdp1-/-;hTDP1 cells + 20 nM CPT, ATP luminescence, 48 h; Potency, µM (highest dose often 46.2 µM), for inactives: top-dose activity change, negative = growth inhibition, usual class: inhibitors; AID 686979; 420,000 tested, 12% active; further: potency means the concentration at half of the fitted maximal effect; on the % scale 0 is the no-effect control and ±100 the full control effect; nearly all actives have a fitted effect of over 55% in size
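Chicken DT40 Tdp1-/- cells complemented with human TDP1, 400 cells/well, exposed to compounds plus 20 nM camptothecin for at least 48 h at 37 C; viability read as ATP content by CellTiter-Glo luminescence.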
DRD3 antagonist = D3 dopamine receptor (human) antagonism; P35462; D3R cells, DiscoveRx beta-arrestin luminescence, antagonist mode; active compounds read low; max response, negative = inhibition, %; 360,000 tested, 2.5% active; AID 652054; in the data active means max response below about -50%; inconclusive means no clear call, values can overlap the other calls; further: on the % scale 0 is the no-effect control and ±100 the full control effect
Target sequence (P35462 whole entry, looked up): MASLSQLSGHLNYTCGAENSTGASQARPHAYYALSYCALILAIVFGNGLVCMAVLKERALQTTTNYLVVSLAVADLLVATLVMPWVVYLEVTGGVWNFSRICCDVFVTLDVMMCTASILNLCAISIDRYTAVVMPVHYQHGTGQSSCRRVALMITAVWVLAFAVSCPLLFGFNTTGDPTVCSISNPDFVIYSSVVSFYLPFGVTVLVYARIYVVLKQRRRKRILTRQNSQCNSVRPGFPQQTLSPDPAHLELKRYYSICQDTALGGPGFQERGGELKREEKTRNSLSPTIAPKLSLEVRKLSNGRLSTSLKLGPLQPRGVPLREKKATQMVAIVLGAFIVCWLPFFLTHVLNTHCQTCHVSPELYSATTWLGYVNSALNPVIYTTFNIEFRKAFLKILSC
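Cells plated overnight at 1500 cells/well, then exposed to library compounds with dopamine controls for 90 minutes at 37 degrees C. DiscoveRx reagent added for 30–60 minutes at room temperature; luminescence read, quantitative HTS format.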
ClpP mod = qHTS Assay for Activators of ClpP | ATP-dependent Clp protease proteolytic subunit (Bacillus subtilis (strain 168)), P80244 | purified B. subtilis ClpP, FRET peptide cleavage, 20 min | Potency, µM (titrated, usually from 57.5 µM), inactives show at the top dose activity change, negative = active | 340,000 tested, 1.9% active; active means well fitted falling curve with a large enough effect; inconclusive means small, poorly fitted or top-dose-only effect; inactive means no such curve, though single readings can be large or run the other way; further: potency means the concentration at half of the fitted maximal effect; the source files actives as falling curves though it sought activators and does not explain the sign; nearly all actives have a fitted effect of over 65% in size
Target sequence (P80244 whole entry, looked up): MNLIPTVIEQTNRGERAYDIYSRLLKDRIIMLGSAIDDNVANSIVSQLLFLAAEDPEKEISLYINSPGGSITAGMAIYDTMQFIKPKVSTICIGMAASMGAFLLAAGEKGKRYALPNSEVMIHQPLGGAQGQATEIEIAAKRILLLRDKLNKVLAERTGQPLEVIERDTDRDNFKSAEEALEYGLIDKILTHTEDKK
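Buffer: 100 mM Tris/HCl pH8, 100 mM KCl, 0.05% low protease BSA, 2.5% glycerol, 0.01% Tween-20. ClpP 10 microg/mL final; 20 min RT; delta FRET normalized to ADEP and DMSO controls.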
DT40 TDP1 no CPT = qHTS for Inhibitors of human tyrosyl-DNA phosphodiesterase 1 (TDP1): qHTS in cells in absence of CPT; DT40 Tdp1-/- hTDP1 cells, no CPT, ATP luminescence, 48 h; Potency, µM (series often up to 46.2 µM), for inactives: at the top dose activity change, negative = growth inhibition, most hits filed as inhibitors; 420,000 tested, 15% active; AID 686978, 2013; further: potency means the concentration at half of the fitted maximal effect; on the % scale 0 is the no-effect control and ±100 the full control effect; nearly all actives have a fitted effect of over 55% in size
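Cells were dispensed at 400 per well, compounds added by pin tool, plates incubated ≥48 hr at 37 °C, then CellTiter-Glo added for 30 min at room temperature before luminescence reading. Line: DT40 Tdp1-/- complemented with hTDP1; camptothecin omitted.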
IL-1B inflam inh = inflammasome signaling inhibition, IL-1 beta readout | THP-1 LPS/ATP IL-1B secretion, AlphaLISA, 16 h; active compounds read low | activity change, % at 57.5 µM | 360,000 tested, 4.7% active | AID 743279; in the data active means activity change below about -50%; inconclusive means mostly about -30% to -49%; further: on the % scale 0 is the no-effect control and ±100 the full control effect
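Secreted IL-1B measured by AlphaLISA bead assay after 16 h compound exposure of THP-1 cells; compounds (final up to 57.5 uM) added 1 h before LPS (250 ng/mL) and ATP (1.25 mM) stimulation; lower signal means less secretion.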
DRD3 agonist = activates the human D3 dopamine receptor; 410,000 tested, 0.58% active; P35462; max activation, %; D3R DiscoveRx beta-arrestin cells, luminescence, 90 min; in the data active means max activation above about 30%; further: 0% is about no effect
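Agonist-mode cell screen: cells plated at 1500/well and incubated overnight at 37 °C, then exposed to library compounds for 90 min at 37 °C. Detection reagent was added for 30–60 min at room temperature, and luminescence was read.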
Active calls of the source: *; ! = not confirmed by another sample. Unless noted, the call rests on the fitted dose curve; in most records, active means well fitted inhibition curve with a large enough effect; inconclusive means small, poorly fitted or top-dose-only effect; inactive means flat fitted curve, though single readings scatter.

How did O=S(=O)(Nc1ccc(-c2cn3c(n2)SCC3)cc1)c1ccccc1F do in these assays?
DT40 TDP1 CPT: -25%; DRD3 antagonist: -4; ClpP mod: -3%; DT40 TDP1 no CPT: -1%; IL-1B inflam inh: 5; DRD3 agonist: -8

What do the screens show for `Cc1c(Cl)cccc1NC(=O)CNC(=O)CCCc1nc2ccccc2c(=O)[nH]1`?
DT40 TDP1 CPT: -19%; DRD3 antagonist: -3; ClpP mod: -5%; DT40 TDP1 no CPT: -15%; IL-1B inflam inh: -4; DRD3 agonist: -2

How did Cc1nc(NC(=O)c2ccccc2)sc1-c1cc(C(=O)NCCO)nn1Cc1ccccc1 do in these assays?
DT40 TDP1 CPT: 22%; DRD3 antagonist: 3; ClpP mod: -3%; DT40 TDP1 no CPT: -16%; IL-1B inflam inh: inconclusive; DRD3 agonist: -1

Results for CCOc1ccc2nc(N=NC3=C(O)CC(C)(C)CC3=O)sc2c1 ?
DT40 TDP1 CPT: 3.7µM*; DRD3 antagonist: inconclusive; ClpP mod: 0%; DT40 TDP1 no CPT: 4.1µM*; IL-1B inflam inh: 214; DRD3 agonist: 0

What do the screens show for `O=C(Nc1ccc(N2CCN(C(=O)c3ccc(Cl)cc3)CC2)cc1)c1ccc(Br)o1`?
DT40 TDP1 CPT: inconclusive; DRD3 antagonist: 0; ClpP mod: -2%; DT40 TDP1 no CPT: inconclusive; IL-1B inflam inh: -69*; DRD3 agonist: 0

What do the screens show for `COc1ccc(-c2cc3nc(NCCCN(C)C)n(C)c(=O)c3s2)c(C)c1`?
DT40 TDP1 CPT: inconclusive; DRD3 antagonist: -5; ClpP mod: -23%; DT40 TDP1 no CPT: inconclusive; IL-1B inflam inh: -21; DRD3 agonist: -7

Results for Fc1cccc(-c2nnn3c2nc(NC2CCCCC2)c2ccccc23)c1 ?
DT40 TDP1 CPT: inconclusive; ClpP mod: 4%; DT40 TDP1 no CPT: 26µM*; DRD3 agonist: -2

What do the screens show for `COc1ccc(C2(C(=O)NCC3Cc4cccc(-c5nc(C)cnc5C)c4O3)CCCC2)cc1` (configuration not stated)?
DT40 TDP1 CPT: inconclusive; DT40 TDP1 no CPT: -22%

What do the screens show for `COc1ccc(-c2noc(C3CCCN(C(=O)c4c(F)cccc4F)C3)n2)cc1OC` (configuration not stated)?
DT40 TDP1 CPT: inconclusive; DRD3 antagonist: 22; DT40 TDP1 no CPT: inconclusive; IL-1B inflam inh: -17; DRD3 agonist: 29

Results for O=C(NCc1ccc(F)cc1)c1ccc2c(Cl)c3c(nc2c1)CCCC3 ?
DT40 TDP1 CPT: inconclusive; ClpP mod: -6%; DT40 TDP1 no CPT: 16µM*; DRD3 agonist: -14

Results for O=c1c(-c2ccc(Cl)cc2)nc2cnc(N3CCNCC3)nc2n1CCc1ccccc1 ?
DT40 TDP1 CPT: 12µM*; DT40 TDP1 no CPT: 18µM*

Results for Cc1ccc(NC(=S)N(CCCN2CCOCC2)Cc2cccnc2)cc1C ?
DT40 TDP1 CPT: 1%; DRD3 antagonist: 17; DT40 TDP1 no CPT: -11%; IL-1B inflam inh: 3; DRD3 agonist: -6

Results for Cc1ccc(Cl)cc1Nc1nc(-c2sc(NC(=O)c3ccco3)nc2C)cs1 ?
DT40 TDP1 CPT: inconclusive; DRD3 antagonist: 60; ClpP mod: -3%; DT40 TDP1 no CPT: inconclusive; IL-1B inflam inh: -19; DRD3 agonist: 4

How did COc1ccc(N2CCN(C(=O)c3cc4c(s3)CCCCC4)CC2)cc1 do in these assays?
DT40 TDP1 CPT: 21µM*; DRD3 antagonist: -2; ClpP mod: -1%; DT40 TDP1 no CPT: inconclusive; IL-1B inflam inh: 36; DRD3 agonist: -11

How did COc1ccc(C(=O)CN2C(=O)c3ccccc3C2=O)c(OC)c1 do in these assays?
DT40 TDP1 CPT: -10%; DRD3 antagonist: 10; ClpP mod: 1%; DT40 TDP1 no CPT: 14%; IL-1B inflam inh: -15; DRD3 agonist: 3

How did CCOC(=O)c1sc2nc(CC(=O)OC)nc(N3CCN(c4ccccn4)CC3)c2c1C do in these assays?
DT40 TDP1 CPT: 23µM*; DRD3 antagonist: 14; ClpP mod: inconclusive; DT40 TDP1 no CPT: 18µM*; IL-1B inflam inh: -12; DRD3 agonist: 3

How did CCOC(=O)c1ccc(NC(=O)COc2cccc3c(=O)n(C)ccc23)cc1 do in these assays?
DT40 TDP1 CPT: 21µM*; ClpP mod: -10%; DT40 TDP1 no CPT: 18µM*; DRD3 agonist: 1

What do the screens show for `Cc1cc(NC(=O)/C(C#N)=C/c2ccc(-c3ccc(SC(F)F)cc3)o2)n(-c2ccccc2)n1`?
DT40 TDP1 CPT: inconclusive; DRD3 antagonist: 32; ClpP mod: 4%; DT40 TDP1 no CPT: 18µM*; IL-1B inflam inh: -6; DRD3 agonist: 0

Results for COc1ccc(NC(=O)CN(C)C(=O)CNC(=O)c2cccs2)cc1 ?
DT40 TDP1 CPT: 17%; DRD3 antagonist: 6; ClpP mod: -1%; DT40 TDP1 no CPT: 4%; IL-1B inflam inh: 0; DRD3 agonist: 1

Results for COc1ccc(SC[C@H](Cc2ccccc2)N2CC[C@@H](C(C)(C)C)CCC2=O)cc1 ?
DT40 TDP1 CPT: 18µM*; DRD3 antagonist: -17; ClpP mod: 1%; DT40 TDP1 no CPT: inconclusive; IL-1B inflam inh: -51*; DRD3 agonist: -14

How did Cc1c(NC(=O)Nc2ccc(Cl)c(Cl)c2)sc(=S)n1C do in these assays?
DT40 TDP1 CPT: 26µM*; DRD3 antagonist: -73*; ClpP mod: -1%; DT40 TDP1 no CPT: inconclusive; IL-1B inflam inh: -97*; DRD3 agonist: -26

Results for CCn1c2ccccc2c2cc(NC(=O)c3cccc(OC)c3OC)ccc21 ?
DT40 TDP1 CPT: 8.2µM*; DRD3 antagonist: 10; ClpP mod: inconclusive; DT40 TDP1 no CPT: 4.1µM*; IL-1B inflam inh: -26; DRD3 agonist: 13

How did O=C(Cc1cccs1)NCc1ccccc1Br do in these assays?
DT40 TDP1 CPT: -32%; DRD3 antagonist: -7; ClpP mod: 0%; DT40 TDP1 no CPT: -8%; IL-1B inflam inh: 0; DRD3 agonist: 2

Results for Oc1ccc2ccccc2c1CN1CCN(c2ccccc2F)CC1 ?
DT40 TDP1 CPT: -24%; DRD3 antagonist: -95*; ClpP mod: 11µM*; DT40 TDP1 no CPT: inconclusive; IL-1B inflam inh: 13; DRD3 agonist: -6

Results for CC(=O)c1cc(NC(=O)c2ccc(C)cc2)c(=O)oc1C ?
DT40 TDP1 CPT: 23µM*; DRD3 antagonist: 5; DT40 TDP1 no CPT: inconclusive; IL-1B inflam inh: -106*; DRD3 agonist: 13

What do the screens show for `CSc1cccc(NC(=S)N(CCC(C)C)C2CCN(C(C)C)CC2)c1`?
DT40 TDP1 CPT: -8%; DRD3 antagonist: -85*; DT40 TDP1 no CPT: -20%; IL-1B inflam inh: -25; DRD3 agonist: -16
